Cruzain Triton: inhibitors of Trypanosoma cruzi cruzain with detergent; P25779; purified cruzain, Z-FR-AMC fluorescence, 0.01% Triton; Potency, µM, most hits filed as inhibitors; actives 0.43% (n = 200,000); AID 1478; further: nearly all actives have a fitted effect of over 40% in size
Target sequence (P25779 123-467 limits assumed): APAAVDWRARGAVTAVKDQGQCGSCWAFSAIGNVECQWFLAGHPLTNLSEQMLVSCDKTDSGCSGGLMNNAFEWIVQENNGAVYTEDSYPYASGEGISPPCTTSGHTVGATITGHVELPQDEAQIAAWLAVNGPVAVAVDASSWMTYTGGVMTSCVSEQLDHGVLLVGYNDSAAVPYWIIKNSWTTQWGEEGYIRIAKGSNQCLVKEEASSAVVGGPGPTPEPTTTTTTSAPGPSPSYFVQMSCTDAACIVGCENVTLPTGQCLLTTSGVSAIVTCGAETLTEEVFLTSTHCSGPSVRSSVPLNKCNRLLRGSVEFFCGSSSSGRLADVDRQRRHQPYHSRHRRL
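Cruzain (1.5 nM) preincubated 15 min at RT with compound in 100 mM sodium acetate pH 5.5, 5 mM DTT, 0.01% Triton X-100. Reaction started with 2 uM Z-FR-AMC; AMC fluorescence (ex 360/em 450 nm) change over 60 s gave rate.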
Cruzain noTriton: cruzain (T. cruzi) inhibition without detergent. P25779. purified cruzain, Z-FR-AMC fluorescence, no detergent. Potency, µM, most hits filed as inhibitors. actives 2.3% (n = 200,000); further: nearly all actives have a fitted effect of over 40% in size
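Detergent-free condition (0.00005% Triton X-100) in acetate buffer pH 5.5 with DTT. 1.5 nM enzyme and compound were pre-mixed 15 min, then 2 uM Z-FR-AMC substrate added; reaction progress from fluorescence change between first and third reads (60 s).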
Each line names hits and unclear results; the compound was inactive in the other large screens. A selection: hits, their analogues and other compounds. The true share with any hit is near 2.6%. The call rests on the fitted dose curve; in most records, active means well fitted curve in the direction sought with a large enough effect; inconclusive means small, poorly fitted or top-dose-only effect, or another doubt; inactive means no such curve, though single readings can be large; an effect the other way counts as inactive or inconclusive.

CCCNC(=O)c1ccc2nc(-c3ccccc3)c(-c3ccccc3)nc2c1	Cruzain noTriton inconclusive
COc1cc(/C=C2/N=C(C3CCCCC3)OC2=O)cc(OC)c1OC	Cruzain Triton 2.5µM, Cruzain noTriton 2.5µM
Cc1ccc(NC(=O)Cn2c(-c3ccc4c(c3)OCO4)cn(-c3ccccc3)c2=O)cc1C	none
Cc1ccc(NC(=O)Cn2cc(S(=O)(=O)c3ccccc3)c(=O)c3cc4c(cc32)OCO4)cc1	Cruzain noTriton inconclusive
CCc1nc2nc(C)cc(Nc3cc(Cl)ccc3C)n2n1	none
CSc1ccc(CNC(=O)CCc2c(C)nn(-c3ccc(N4CCCC4)nn3)c2C)cc1	none
Cc1cccc(C2=NN(c3ccc(Br)cc3)[C@@H](C(=O)N3CCOC3=O)[C@@H]2C)c1	Cruzain noTriton 28µM
CN1/C(=C\C=N\NC(=O)c2ccc(O)cc2)C(C)(C)c2ccccc21	Cruzain Triton inconclusive, Cruzain noTriton 20µM
Cc1ccc(S(=O)(=O)N(C(=O)c2ccncc2)c2ccc3oc4c(c3c2)CCCC4)cc1[N+](=O)[O-]	Cruzain noTriton 13µM
O=C(NNC(=O)c1cc(-c2ccccc2)nc2ccccc12)Nc1cccc(Cl)c1	Cruzain noTriton 20µM
CCOc1ccc(NC(C)=O)cc1N	none
COc1cc(/C=c2\sc3n(c2=O)CCCN=3)ccc1O	none
COc1ccc(-n2c(=O)c(-c3cccs3)nc3cnc(Nc4ccccc4)nc32)cc1	none
Cc1ccc(CNC(=O)C(CC(C)C)NS(=O)(=O)c2ccc3c(c2)oc(=O)n3C)cc1 (stereo not given)	none
CN(Cc1ccco1)c1ncncc1-c1cccnc1	none
O=C(NCCNC(=O)c1ccco1)c1cccc(F)c1	none
COc1cc(OC)c(NC(=O)C(C)n2nc(-c3ccc(C)cc3)c3c(c2=O)CCCC3)cc1Cl (stereo not given)	Cruzain noTriton inconclusive
COc1cc(/C=c2\sc3n(c2=O)C(c2ccccc2)C(c2ccccc2)=NN=3)ccc1O (stereo not given)	Cruzain noTriton 16µM
O=c1cc(-c2ccccc2Cl)oc2cc(O)cc(O)c12	none
CCOc1cc(-c2ccc(N)c(OCC)c2)ccc1N	Cruzain noTriton 25.1µM
O=C(Cc1ccc(-c2ccccc2)cc1)NCCS(=O)(=O)N1CCN(c2cccc(Cl)c2)CC1	none
CCOc1ccc(Nc2oc(-c3ccc(Cl)cc3)nc2C#N)cc1	Cruzain noTriton inconclusive
COc1ccc(C(=O)c2sc3nc(-c4ccccc4)ccc3c2N)cc1	Cruzain noTriton inconclusive
COCCN(CCOC)S(=O)(=O)c1ccc(C(=O)Nc2sc3c(c2C(N)=O)CCCC3)cc1	none
O=S(=O)(c1ccc(-c2cc(C(F)(F)F)on2)s1)N1CCN(c2ccc(F)cc2)CC1	none
CCN(CC)S(=O)(=O)c1cccc(C(=O)Nc2cc3oc4ccccc4c3cc2OC)c1	Cruzain noTriton inconclusive
COc1ccc(C(=O)NNC(=S)NC(=O)c2cc(-c3ccccc3)nc3ccccc23)cc1	Cruzain noTriton inconclusive
C/C(=N/NS(=O)(=O)c1ccc(C)cc1)c1cccc(NC(=O)c2cccc(Cl)c2)c1	none
COc1cccc(NC(=O)Cn2c(=O)n(Cc3ccc(C(=O)NCc4ccc(C)cc4)cc3)c(=O)c3ccccc32)c1	Cruzain noTriton 13µM
COc1ccc2nc(-c3cccc(N)c3)[nH]c2c1	none
COc1ccc(-c2sc(NC(=O)c3ccc(C)cc3)nc2-c2ccc([N+](=O)[O-])cc2)cc1	Cruzain noTriton 4µM
Cn1c(C(=O)Nc2ccc3c(c2)OCO3)cc2sccc21	Cruzain noTriton 25µM
O=C1C2C(c3ccccc3)(C(=O)N1c1ccc(Cl)cc1)C2(c1ccccc1)c1ccccc1 (stereo not given)	Cruzain noTriton 25.1µM
O=C1OC(/C=C/c2ccc(Cl)cc2Cl)=NC/1=C\c1cccs1	Cruzain Triton inconclusive, Cruzain noTriton 25µM
O=S(=O)(O)c1ccc(NN(c2c(O)ccc3ccccc23)S(=O)(=O)O)cc1	none
Cc1ccccc1-c1nc(NCc2cccnc2)c2ccccc2n1	none
Cc1cc(C=C(C#N)C#N)c(C)n1-c1ccccc1	none
O=[N+]([O-])c1ccc(-c2nc(-c3cccs3)c(-c3cccs3)[nH]2)cc1	Cruzain noTriton 31.6µM
CC1CCN(C(=O)Cn2c(=O)n(Cc3ccc4c(c3)OCO4)c(=O)c3ccccc32)CC1	none
Cc1cc(C)cc(NC(=O)CSc2nnc(COc3ccccc3Cl)o2)c1	none
COC(=O)c1ccc(C23CC4(C2)[C@H](CN(C)[C@@H]4c2ccccc2)C3c2ccccc2)cc1 (stereo not given in full)	none
O=C(c1ccccc1)N1CCc2cc(CNS(=O)(=O)c3ccccc3Cl)ccc21	none
CC1CCc2onc(C(=O)N3CCN(c4ccc(Cl)cc4)CC3)c2C1 (stereo not given)	none
CCOc1ccc(S(=O)(=O)N(CC(=O)Nc2cccnc2)c2ccccc2)cc1	none
CC(C)C(NS(=O)(=O)c1ccc2c(c1)oc(=O)n2C)C(=O)NCCc1ccccc1 (stereo not given)	none
Cc1ccc(-c2csc(NC(=S)NC(=O)c3cc4ccccc4o3)n2)cc1	Cruzain noTriton 6.3µM
COCc1nnc(NC(=O)CCC2CCCCC2)s1	none
N#Cc1ccc(-c2csc(NNC(=O)c3ccccc3)n2)cc1	Cruzain noTriton inconclusive
Cc1ccc(-c2noc(-c3cccnc3NCc3ccc(Cl)cc3)n2)cc1	none
Cc1ccc(NC(=O)c2cncc(Br)c2)c([N+](=O)[O-])c1	none
O=C(CSc1nnc(-c2ccccc2F)o1)N1CCc2ccccc21	none
COc1c(C)cc(Br)cc1C(=O)Nc1ccc(C)cc1[N+](=O)[O-]	Cruzain noTriton 25µM
COc1ccc(CNC(=O)CCCn2nc(C)c3sc4ccccc4c3c2=O)cc1OC	none
COC(=O)c1cccc(C23CC4(C2)[C@H](CN(Cc2ccc(-c5ccccc5)cc2)[C@@H]4c2ccccc2)C3c2ccc(Cl)nc2)c1 (stereo not given in full)	Cruzain noTriton 7.9µM
CC(C)COc1cccc(C(=O)Nc2ccc(-c3nc4ncccc4o3)cc2)c1	none
CCOC(=O)CC(SP(=O)(OC)OC)C(=O)OCC (stereo not given)	none
N#C/C(=C\c1ccc(-c2ccc([N+](=O)[O-])cc2Br)o1)C(=O)N1CCN(c2ccccc2)CC1	Cruzain noTriton 13µM
COc1cc2c(cc1NC(=O)Cc1ccc(C)cc1)oc1ccccc12	none
O=[N+]([O-])c1cccc(-c2nc(-c3cccs3)c(-c3cccs3)[nH]2)c1	Cruzain noTriton inconclusive
CC(=O)c1cccc(NC(=O)c2oc(=O)c3ccccc3c2-c2ccccc2)c1	none
Cc1cccc(C2=NN(c3ccccc3)[C@@H](C(=O)N3CCOC3=O)[C@@H]2c2ccc(F)cc2)c1	Cruzain noTriton inconclusive
CN1CCN(C2=C(Cl)C(=O)N(c3ccc(Cl)cc3)C2=O)CC1	Cruzain Triton inconclusive, Cruzain noTriton 25µM
COc1ccc(NS(=O)(=O)c2cc(NC(=O)/C=C/c3cccs3)ccc2N2CCOCC2)cc1	Cruzain noTriton inconclusive
NC1=Nc2ccccc2Oc2ccccc21	Cruzain Triton inconclusive, Cruzain noTriton 25µM
Cc1ccc(Cn2c(CNS(=O)(=O)c3ccc(C(C)(C)C)cc3)nc3cccnc32)cc1	none
C#CCOCCOCCOCCNc1nc(N2CCN(C(=O)Cn3cc(CCCN=C(N)N)nn3)CC2)nc(N2CCN(C(=O)[C@H]([C@@H](C)CC)n3cc(CCCN=C(N)N)nn3)CC2)n1	Cruzain Triton 25.1µM, Cruzain noTriton 20µM

Compound activity (PubChem)
